Assay outcomes deposited in PubChem by several laboratories.
Sampled rows, rich in hits. Any-hit rate of the full collection: about 22%.
cytoskel mod: cytoskeleton assembly modification; AID 836; inhibition, % at 2 µM; hit rate 0.18% among 91,000; HUVEC TNFa F-actin phalloidin imaging, high content;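 active = inhibition above the batch mean plus 3 SD and confirmed as a hit by visual image inspection, cut at about 30% in these data, passing the limit was not always enough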
CYP2C19 inh: inhibitors of human CYP2C19 | inhibition, % at 5 µM | AID 778 | CYP2C19 Supersomes, luciferin-H EGE luminescence, 30 min | P33261 | hit rate 21% among 96,000;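 active = CYP2C19 inhibition above a set limit at 5 µM in the primary screen, cut at about 50% in these data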;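 note: plate controls were negative control wells for no effect and 2.5 mM tranylcypromine positive control for full effect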
CYP2C9 act: activators of human CYP2C9; P11712; recombinant CYP2C9, luciferin-H conversion, luminescence; hits give high values; factor 1 = untreated enzyme, 0 = blocked; activation factor at 5 µM; hit rate 1.4% among 96,000; AID 1024;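 active = activation factor of 2 or more for CYP2C9 at a 5 µM dose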;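 note: 0 = sulfaphenazole-blocked wells and 1 = vehicle-only wells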
Target sequence (P11712 whole entry, looked up): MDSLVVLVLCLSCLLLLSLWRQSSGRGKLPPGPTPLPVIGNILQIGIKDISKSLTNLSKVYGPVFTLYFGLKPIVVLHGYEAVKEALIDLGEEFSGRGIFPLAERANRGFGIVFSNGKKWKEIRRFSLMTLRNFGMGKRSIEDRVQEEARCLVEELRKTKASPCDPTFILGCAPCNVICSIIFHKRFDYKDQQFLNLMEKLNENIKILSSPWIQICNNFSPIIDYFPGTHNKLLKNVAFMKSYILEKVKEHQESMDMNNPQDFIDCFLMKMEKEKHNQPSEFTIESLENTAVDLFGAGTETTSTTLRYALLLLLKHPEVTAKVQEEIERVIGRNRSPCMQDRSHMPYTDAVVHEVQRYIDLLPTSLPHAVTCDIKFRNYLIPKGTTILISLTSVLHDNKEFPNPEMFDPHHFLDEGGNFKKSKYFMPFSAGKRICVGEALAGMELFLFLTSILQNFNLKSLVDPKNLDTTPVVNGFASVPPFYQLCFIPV
CYP2C19 act: activators of human cytochrome P450 2C19 | AID 1025 | activation factor at 5 µM | 96,000 tested, under 10 active | recombinant CYP2C19, luciferin-H EGE luminescence; hits give high values; 0 = fully inhibited enzyme, 1 = untreated enzyme;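 active = activation factor of at least 2 at 5 µM in the primary screen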;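 note: 0 = wells with 2.5 mM tranylcypromine and 1 = vehicle-only wells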
E-sel TNF inh: blocks E-selectin expression induced by TNF alpha; hit rate 0.71% among 120,000; inhibition, % at 2 µM; HUVEC TNFa-induced E-selectin immunofluorescence, high content;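 active = inhibition above the batch mean plus 3 SD, and confirmed as a hit on visual image review, cut at about 43% in these data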;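 note: 0% = TNF-stimulated DMSO wells and 100% = unstimulated control wells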
CYP2C9 inhib: inhibitors of human CYP2C9 | P11712 | CYP2C9 Supersomes, luciferin-H conversion, luminescence | inhibition, % at 5 µM | hit rate 20% among 96,000 | AID 777;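 active = blocking of liver enzyme CYP2C9 beyond about 50% at 5 µM, limit read from the data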
The depositor's hits bear a star; ? = inconclusive; nt = not tested or not shown.

SMILES | cytoskel mod | CYP2C19 inh | CYP2C9 act | CYP2C19 act | E-sel TNF inh | CYP2C9 inhib
COC(=O)c1sccc1NC(=S)Nc1ccccc1 | nt | nt | nt | nt | -18.5 | nt
C=CCn1c(SCC(=O)Nc2sccc2C#N)nc2sc(C)c(C)c2c1=O | 10.0 | -7.1 | 0.7 | 1.1 | -3.7 | 30.3
Cc1ccc(CC2CC(=O)N(c3cc(C)on3)C2=O)cc1 (configuration not stated) | nt | 53.7* | 0.7 | 0.5 | nt | 34.2
CCn1c(/C=C/c2cccc([N+](=O)[O-])c2)nc2ccccc2c1=O | 20.9 | 11.8 | 0.7 | 0.9 | nt | 28.5
CC(=O)c1sc(NC(=O)C2(F)C(F)(F)C(F)(F)C(F)(F)C(F)(F)C2(F)F)nc1C | nt | -6.0 | 0.2 | 1.1 | -37.0 | 84.8*
COC(=O)Nc1ccc(S(=O)(=O)Nc2ccccc2F)cc1 | -38.6 | 50.0* | 0.8 | 0.5 | -14.5 | 24.1
CCc1cc(=O)oc2cc(C)cc(OCc3nn[nH]n3)c12 | -14.6 | -0.2 | 0.8 | 1 | 6.4 | 17.9
CC(C)CNc1oc(-c2ccco2)nc1C#N | -4.0 | nt | nt | nt | -18.0 | nt
Cc1ccc(/C=C/c2ccc(=O)n(Cc3ccccc3Cl)n2)cc1 | -5.4 | -0.1 | 0.6 | 1 | -2.3 | 38.8
CCCc1nc(N)sc1C(=O)OCC | 1.5 | 54.6* | 0.8 | 0.5 | -18.0 | 21.1
CCOC(=O)c1ccc(NC(=O)CNC(=O)c2ccccc2)cc1 | 7.0 | 16.0 | 0.9 | 0.8 | 26.0 | 7.9
Cc1[nH][nH]c(=O)c1C(c1ccc(-c2ccc(Cl)c(Cl)c2)o1)c1c(C)[nH][nH]c1=O | -11.2 | 59.0* | 0.9 | 0.4 | 10.7 | 11.0
CCOC(=O)c1sc(NC(=O)CSc2nnc(Cc3ccccc3)o2)c(C(=O)OCC)c1C | 1.5 | 54.5* | 0.2 | 0.5 | -10.3 | 77.5*
Cc1nc2c(-c3ccccc3)c[nH]n2c(=O)c1Cc1ccccc1 | nt | nt | nt | nt | -6.7 | nt
COc1ccc(C2CC2/C(C)=N/OC(=O)c2cccs2)cc1 (configuration not stated) | -4.6 | 62.2* | 0.3 | 0.4 | 7.7 | 75.0*
COCCN(Cc1cc2ccc(C)c(C)c2nc1Cl)C(=O)N1CCOCC1 | nt | nt | nt | nt | -34.5 | nt
CC(C)(C)NC(=O)c1ccnc(C(C)(C)C)c1 | 27.3 | 52.3* | 1 | 0.5 | nt | -3.0
CCN(CC)c1cnn(C/C(=N\OC)c2ccc(Cl)cc2)c(=O)c1Br | 4.5 | 97.1* | 0.1 | 0 | 12.9 | 94.4*
COc1cc(C)c(Br)cc1S(=O)(=O)NCc1ccccc1 | 7.8 | 65.2* | 1.4 | 0.3 | 4.7 | -37.8
CC(=O)N1c2ccccc2N(Cc2ccc(C)cc2C)C(=O)C1(C)C | -15.2 | 95.0* | 0.2 | 0.1 | nt | 81.2*
Cc1cc(C(=O)NCc2cccs2)ccc1[N+](=O)[O-] | nt | nt | nt | nt | -28.0 | nt
COc1ccc(Cl)cc1C(=O)n1nc(C)cc1C | 1.3 | 27.3 | 1.1 | 0.7 | -1.2 | -12.7
Cc1ccc(S(=O)(=O)CCC(=O)Nc2nccs2)cc1 | -3.9 | 22.1 | 1 | 0.8 | 3.7 | 0.4
CC(C)c1ccc(NC(=O)COc2nnc(-c3cccs3)c(-c3cccs3)n2)cc1 | 4.5 | 80.2* | 0.1 | 0.2 | nt | 86.5*
O=C(CCCc1c[nH]c2ccccc12)NCc1ccc2c(c1)OCO2 | -5.9 | 83.1* | 0.5 | 0.2 | 19.4 | 50.6*
SMILES | cytoskel mod | CYP2C19 inh | CYP2C9 act | CYP2C19 act | E-sel TNF inh | CYP2C9 inhib
COc1ccccc1N1CCN(c2cc(C)nc3nc(C)nn23)CC1 | nt | nt | nt | nt | 17.8 | nt
C=C(C)CSc1nc(N)c(C#N)c(-c2ccc(C)cc2)c1C#N | -8.3 | 12.9 | 0.5 | 0.9 | -32.9 | 50.0*
CCCCN(CCCC)S(=O)(=O)c1ccc(C(=O)Nc2nnc(CSC)o2)cc1 | nt | -11.3 | 0.9 | 1.1 | -10.5 | 5.3
O=C(CN1CCN(S(=O)(=O)c2ccc(Br)cc2)CC1)Nc1ccc2c(c1)OCCO2 | nt | 77.7* | 0.7 | 0.2 | -44.5 | 34.8
Cc1nc(Cl)sc1C(=O)O | -6.2 | 5.3 | 1 | 0.9 | -30.2 | -3.8
CC(=O)Nc1ccc2c(CN3C(=O)NC(C)(c4ccc(C)cc4)C3=O)cc(=O)oc2c1 (configuration not stated) | nt | nt | nt | nt | -10.8 | nt
Cc1nnc(SC(C)C(=O)N2CCc3ccccc32)s1 (configuration not stated) | 0.5 | 77.7* | 0.7 | 0.2 | 11.5 | 33.8
CCOC(=O)COc1c(Br)cc(C2NC(=O)NC(C)=C2C(C)=O)cc1OC (configuration not stated) | 7.0 | nt | nt | nt | -30.6 | nt
COc1ccc(-n2c(C)cc(C(=O)Cn3nnc4ccccc4c3=O)c2C)cc1 | -3.3 | 60.0* | 0.2 | 0.4 | -57.3 | 83.3*
Cc1ccc(S(=O)(=O)/N=C(\CN2CCCCC2)N2CCOCC2)cc1 | 10.4 | 63.6* | 0.5 | 0.4 | -18.9 | 52.9*
CCc1ccc(NC(=O)C(C)Oc2nnc(-c3cccs3)c(-c3cccs3)n2)cc1 (configuration not stated) | nt | -13.5 | 0.3 | 1.1 | 11.6 | 68.0*
O=C1C2C3C=CC(CC3)C2C(=O)N1/N=C/c1ccco1 (configuration not stated) | nt | nt | nt | nt | -10.3 | nt
CCN(CC)c1ccc(NC(=O)CN2CCN(S(=O)(=O)c3cc(Cl)ccc3OC)CC2)cc1 | 12.2 | 72.4* | 1.3 | 0.3 | -6.9 | -28.3
COc1ccc(/C=N/NC(=O)c2cc(-c3ccccc3OC)nc3ccccc23)cc1COC(C)=O | 0.5 | 44.3 | 0.3 | 0.6 | -23.5 | 71.6*
Cc1c(C(=O)NCc2ccoc2)oc2ccc3c(c12)C(=O)CC(C)(C)O3 | nt | nt | nt | nt | -22.5 | nt
Cn1c(=O)c(=O)n(C)c2cc(S(=O)(=O)N3CCOCC3)ccc21 | 26.1 | 12.0 | 0.9 | 0.9 | nt | 12.7
Cc1ccc(N)c(C(O)(C(F)(F)F)C(F)(F)F)c1 | 25.8 | 82.2* | 0.4 | 0.2 | nt | 58.1*
O=C(NCCN1CCN(c2ccccc2F)CC1)C1CC(=O)N(C2CCCC2)C1 (configuration not stated) | -18.2 | -6.7 | 1 | 1.1 | 7.8 | -1.5
COc1ccccc1N(CC(=O)NC1CCCC1)C(=O)c1csnn1 | 0.7 | 90.9* | 0.8 | 0.1 | -9.6 | 16.3
O=C1NC2CCCCC2NC1CC(=O)N1CCN(c2ccccc2)CC1 (configuration not stated) | 1.3 | nt | nt | nt | 0.8 | nt
COc1cccc(CNC(=O)C(=O)NCC2CCCO2)c1 (configuration not stated) | ? | nt | nt | nt | 0.9 | nt
CCC(C)NC(=S)N1CCN(Cc2ccccc2)CC1 (configuration not stated) | nt | nt | nt | nt | 8.3 | nt
CC(=O)Nc1nonc1NC(=O)CSc1nc2ccccc2o1 | 1.6 | 53.4* | 0.6 | 0.5 | nt | 36.5
O=C(C1CCC1)N(CCc1ccccc1)Cc1nc2ccccc2c(=O)[nH]1 | 29.9 | 64.4* | 0.1 | 0.4 | -22.2 | 85.1*
CCc1cccc(NC2c3ccccc3C(=O)N2c2ccc(C)cn2)c1 (configuration not stated) | 5.4 | 84.9* | 0.5 | 0.2 | nt | 50.5*
COc1ccc(OC)c(/C=N\NC(=O)CSc2nnc(CCCc3ccc(OC)c(C)c3)o2)c1 | -10.7 | 64.2* | 0.3 | 0.4 | -20.8 | 70.4*
